# Data reported in PubChem BioAssay (EPA / NIEHS).
# Where “and” joins values, the source holds several entries; their conditions need not be identical. Equal values may be shown once. Inconclusive results are not listed. Some compounds were tested as several samples or in several runs, with calls that do not always agree. Calls of active or inactive are those of the source. Rule for the calls: active = hit-call score of the fitted dose curve at least 0.9, where 1 is the maximum; inconclusive = response in the unintended direction; inactive = score below 0.9.
# What was measured:
# [1] = target: guinea pig Leukotriene D4 Receptor (LTD4), CYSLTR1 (gene 100135514) (UniProt Q2NNR5); assay: NVS_GPCR_gLTD4: NovaScreen (NVS) G Protein-Coupled Receptor Assay for guinea pig Leukotriene D4 Receptor (LTD4) (AID 2283248)
# In short: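 Radioligand displacement on guinea pig lung membranes, 1 h incubation, filtration and scintillation counting; DMSO as negative control. Duplicate 25 uM primary screen, then singleton concentration-response up to 50 uM.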
# [2] = target: human Serotonin, 5-Hydroxytryptamine Receptor 5A (5HT5A), HTR5A (gene 3361) (UniProt P47898); assay: NVS_GPCR_h5HT5A: NovaScreen (NVS) G Protein-Coupled Receptor Assay for human Serotonin, 5-Hydroxytryptamine Receptor 5A (5HT5A) (AID 2283251)
# In short: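 Cell-free radioligand displacement binding on HEK293-derived membrane protein, 1 h incubation, filter-based scintillation counting. Primary screen in duplicate at 25 uM, actives followed in concentration series; loss of signal fitted versus DMSO.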
# [3] = target: human Serotonin, 5-Hydroxytryptamine Receptor 2A (5HT2A), HTR2A (gene 3356) (UniProt P28223); assay: NVS_GPCR_h5HT2A: NovaScreen (NVS) G Protein-Coupled Receptor Assay for human Serotonin, 5-Hydroxytryptamine Receptor 2A (5HT2A) (AID 2283249)
# In short: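 Human cortex membranes, cell-free radioligand binding; filter-based scintillation read 1.5 h after dosing. Duplicate screen at 25 uM first; displacement of specific binding (loss of signal) versus DMSO.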
# [4] = tested on: rat Monoamine Oxidase, MAO-A, Peripheral (MAOAP), gene 29253; assay: NVS_ENZ_rMAOAP: NovaScreen (NVS) Enzymatic Assay for rat Monoamine Oxidase, MAO-A, Peripheral (MAOAP) (AID 2283237)
# In short: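 Rat liver mitochondrial membranes served as the MAO-A source, with enzyme activity measured by radiometric scintillation counting 1.17 hours after dosing. Loss of signal was fitted against DMSO; primary screen used 25 uM in duplicate, follow-up used concentration series.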
# [5] = target: rat Monoamine Oxidase, MAO-B, Central (MAOBC), Maob (gene 25750) (UniProt P19643); assay: NVS_ENZ_rMAOBC: NovaScreen (NVS) Enzymatic Assay for rat Monoamine Oxidase, MAO-B, Central (MAOBC) (AID 2283238)
# In short: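 Compounds were first tested in duplicate at 25 uM against MAO-B from rat brain tissue; those passing the inhibition threshold were retested in concentration series up to 50 uM. Radiodetection by scintillation counting at 1.17 h, analysed against DMSO baseline.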
# [6] = target: bovine Dopamine Receptor (DR), Non-selective Binding, DRD1 (gene 281125) (UniProt Q95136); assay: NVS_GPCR_bDR_NonSelective: NovaScreen (NVS) G Protein-Coupled Receptor Assay for bovine Dopamine Receptor (DR), Non-selective Binding (AID 2283241)
# In short: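 Bovine striatal membranes; radioligand displacement read by filtration and scintillation counting 1 h after dosing, loss of signal vs DMSO. Screened in duplicate at 25 uM, then concentration-response for hits.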
# [7] = target: rat Monoamine Oxidase, MAO-B, Peripheral (MAOBP), Maob (gene 25750) (UniProt P19643); assay: NVS_ENZ_rMAOBP: NovaScreen (NVS) Enzymatic Assay for rat Monoamine Oxidase, MAO-B, Peripheral (MAOBP) (AID 2283242)
# [8] = target: Adenosine receptor A1 (Bos taurus) (UniProt P28190); assay: NVS_GPCR_bAdoR_NonSelective: NovaScreen (NVS) G Protein-Coupled Receptor Assay for bovine Adenosine Receptor (AdoR), Non-selective Binding (AID 2283244)
# In short: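 Bovine striatal membranes, radioligand displacement binding, 1 h after dosing, filter-based scintillation counting. Screened in duplicate at 25 uM, then concentration-response up to 50 uM; loss of specific binding relative to DMSO.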
# [9] = NVS_GPCR_bNPY_NonSelective: NovaScreen (NVS) G Protein-Coupled Receptor Assay for bovine Neuropeptide Y (NPY) Receptor, Non-selective Binding (AID 2283245)
# In short: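 Bovine hippocampal membranes incubated 1 hour with radioligand and test chemical. Bound ligand measured by filter-based scintillation counting. Single-concentration screen at 25 uM in duplicate, then concentration-response up to 50 uM.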
# [10] = tested on: guinea pig Muscarinic, Peripheral (Mperiperal) Receptor, Non-selective Binding, gene 100379235; assay: NVS_GPCR_gMPeripheral_NonSelective: NovaScreen (NVS) G Protein-Coupled Receptor Assay for guinea pig Muscarinic, Peripheral (Mperiperal) Receptor, Non-selective Binding (AID 2283250)
# In short: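 Guinea pig bladder membranes, radioligand binding read 1 h after dosing by filter scintillation counting; loss of signal vs DMSO. Primary duplicate screen at 25 uM, then concentration-response up to 50 uM.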
# [11] = target: guinea pig Opioid, Kappa 1 Receptor (OpiateK), OPRK1 (gene 100135587) (UniProt P41144); assay: NVS_GPCR_gOpiateK: NovaScreen (NVS) G Protein-Coupled Receptor Assay for guinea pig Opioid, Kappa 1 Receptor (OpiateK) (AID 2283252);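 note: radioligand displacement from kappa opioid receptor in guinea pig cerebellar membranes; active means reduced radioligand binding relative to DMSO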
# In short: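 Signal is scintillation counts of filter-trapped radioligand bound to guinea pig cerebellar membrane receptor, measured 2 hours post-dosing. Activity is loss of binding versus DMSO, first at 25 uM in duplicate, then as concentration series for actives.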
# [12] = target: human Adenosine A1 Receptor (AdoRA1), ADORA1 (gene 134) (UniProt P30542); assay: NVS_GPCR_hAdoRA1: NovaScreen (NVS) G Protein-Coupled Receptor Assay for human Adenosine A1 Receptor (AdoRA1) (AID 2283254)
# In short: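 Each chemical is first tested twice at 25 uM, actives later in dilution series, against a radioligand bound to human cortex membranes; after 1 h, filter-retained counts are compared with DMSO controls, lower signal indicating displacement.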
# [13] = tested on: guinea pig Leukotriene B4 Receptor (LTB4), gene 100379538; assay: NVS_GPCR_gLTB4: NovaScreen (NVS) G Protein-Coupled Receptor Assay for guinea pig Leukotriene B4 Receptor (LTB4) (AID 2283247)
# In short: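 Radioligand displacement on guinea pig spleen membranes, filter-based scintillation counting 2 h after dosing. Primary duplicate single point at 25 uM; hits over threshold (e.g. 30% inhibition) run in concentration-response up to 50 uM, DMSO baseline.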
# [14] = target: human Serotonin, 5-Hydroxytryptamine Receptor 7 (5HT7), HTR7 (gene 3363) (UniProt P34969); assay: NVS_GPCR_h5HT7: NovaScreen (NVS) G Protein-Coupled Receptor Assay for human Serotonin, 5-Hydroxytryptamine Receptor 7 (5HT7) (AID 2283255);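 note: hits reduce specific radioligand binding relative to DMSO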
# In short: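 Radioligand displacement on membranes from CHO cells expressing human 5HT7, 1 h incubation, filter-based scintillation counting. Primary screen used a single 25 uM concentration in duplicate; actives were followed up in concentration series.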
# [15] = target: human Serotonin, 5-Hydroxytryptamine Receptor 6 (5HT6), HTR6 (gene 3362) (UniProt P50406); assay: NVS_GPCR_h5HT6: NovaScreen (NVS) G Protein-Coupled Receptor Assay for human Serotonin, 5-Hydroxytryptamine Receptor 6 (5HT6) (AID 2283253)
# In short: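 Radioligand binding to 5HT6 in HEK293-derived membranes, cell-free, 1 h after dosing; bound ligand measured by filter-based scintillation counting. Primary screen in duplicate at 25 uM; actives retested in concentration series.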
# [16] = target: rat Constitutive Nitric Oxide Synthase (CNOS), Nos1 (gene 24598) (UniProt P29476); assay: NVS_ENZ_rCNOS: NovaScreen (NVS) Enzymatic Assay for rat Constitutive Nitric Oxide Synthase (CNOS) (AID 2283236)
# In short: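 Enzyme activity in rat brain membrane preparation, read 1 h after dosing by filter-based radiometric scintillation counting. Primary screen in duplicate at 25 uM; actives (e.g., ≥30% inhibition) then run in concentration-response up to 50 uM.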
# [17] = target: sheep Cyclooxygenase-1 (Cox1), PTGS1 (gene 443551) (UniProt P05979); assay: NVS_ENZ_oCOX1: NovaScreen (NVS) Enzymatic Assay for sheep Cyclooxygenase-1 (Cox1) (AID 2283239);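 note: actives reduce cyclooxygenase activity so potencies are for inhibitors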
# In short: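 Colorimetric enzyme readout using sheep seminal-vesicle cyclooxygenase-1, measured 0.66 h post-dosing. Single-concentration duplicates at 25 uM first, then concentration series for actives, with DMSO as baseline and plate controls.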
# [18] = target: human Adenosine A2a Receptor (AdoRA2a), ADORA2A (gene 135) (UniProt P29274); assay: NVS_GPCR_hAdoRA2a: NovaScreen (NVS) G Protein-Coupled Receptor Assay for human Adenosine A2a Receptor (AdoRA2a) (AID 2283256)
# In short: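 Radioligand displacement on HEK293-derived membrane protein, cell-free; filter-based scintillation counting 1.5 hours after dosing, loss of signal vs DMSO. Single-point duplicate screen at 25 uM, actives retested in concentration series.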
# [19] = tested on: bovine Histamine 1 Receptor (H1), gene 281231; assay: NVS_GPCR_bH1: NovaScreen (NVS) G Protein-Coupled Receptor Assay for bovine Histamine 1 Receptor (H1) (AID 2283246)
# In short: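 Radioligand displacement on bovine cerebellar membranes, 1 h after dosing, filter-based scintillation read-out; loss of signal vs DMSO. Duplicate single-concentration screen at 25 uM, then concentration-response up to 50 uM for hits.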
# Chain of human Serotonin, 5-Hydroxytryptamine Receptor 5A (5HT5A), HTR5A (gene 3361) (P47898 whole entry, looked up): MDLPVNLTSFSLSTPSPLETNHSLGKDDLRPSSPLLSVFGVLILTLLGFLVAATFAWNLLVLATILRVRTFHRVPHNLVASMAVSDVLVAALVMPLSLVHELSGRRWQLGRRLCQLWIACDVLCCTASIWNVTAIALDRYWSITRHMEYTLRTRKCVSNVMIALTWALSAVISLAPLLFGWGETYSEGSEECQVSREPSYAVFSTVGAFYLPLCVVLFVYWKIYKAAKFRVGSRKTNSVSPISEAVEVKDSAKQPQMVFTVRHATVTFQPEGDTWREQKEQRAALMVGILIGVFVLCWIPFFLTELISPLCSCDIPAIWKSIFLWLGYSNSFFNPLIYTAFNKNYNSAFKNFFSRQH
# Chain of rat Monoamine Oxidase, MAO-B, Central (MAOBC), Maob (gene 25750) (P19643 whole entry, looked up): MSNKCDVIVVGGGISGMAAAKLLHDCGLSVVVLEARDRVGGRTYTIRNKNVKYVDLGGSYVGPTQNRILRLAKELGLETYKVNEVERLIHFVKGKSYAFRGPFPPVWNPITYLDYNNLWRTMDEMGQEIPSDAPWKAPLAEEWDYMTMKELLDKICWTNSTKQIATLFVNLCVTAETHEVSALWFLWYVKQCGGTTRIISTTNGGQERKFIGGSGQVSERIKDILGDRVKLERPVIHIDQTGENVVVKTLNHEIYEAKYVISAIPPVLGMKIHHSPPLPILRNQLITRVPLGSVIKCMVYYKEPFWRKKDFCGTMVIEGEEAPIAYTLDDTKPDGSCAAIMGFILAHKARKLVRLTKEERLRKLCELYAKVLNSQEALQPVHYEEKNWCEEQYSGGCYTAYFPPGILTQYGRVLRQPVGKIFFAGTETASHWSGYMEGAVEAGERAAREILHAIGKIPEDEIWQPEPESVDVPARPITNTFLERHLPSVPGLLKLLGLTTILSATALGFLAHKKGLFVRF
# Chain of guinea pig Opioid, Kappa 1 Receptor (OpiateK), OPRK1 (gene 100135587) (P41144 whole entry, looked up): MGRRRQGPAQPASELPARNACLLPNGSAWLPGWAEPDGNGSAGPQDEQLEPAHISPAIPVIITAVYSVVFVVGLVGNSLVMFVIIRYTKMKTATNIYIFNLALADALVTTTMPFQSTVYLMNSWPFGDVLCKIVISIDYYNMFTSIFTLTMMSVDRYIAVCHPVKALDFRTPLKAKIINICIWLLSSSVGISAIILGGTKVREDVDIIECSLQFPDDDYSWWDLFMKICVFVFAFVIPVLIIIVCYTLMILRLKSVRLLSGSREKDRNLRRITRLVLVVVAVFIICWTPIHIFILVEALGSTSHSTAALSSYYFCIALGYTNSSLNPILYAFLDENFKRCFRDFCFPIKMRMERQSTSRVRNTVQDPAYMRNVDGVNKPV
# Chain of sheep Cyclooxygenase-1 (Cox1), PTGS1 (gene 443551) (P05979 whole entry, looked up): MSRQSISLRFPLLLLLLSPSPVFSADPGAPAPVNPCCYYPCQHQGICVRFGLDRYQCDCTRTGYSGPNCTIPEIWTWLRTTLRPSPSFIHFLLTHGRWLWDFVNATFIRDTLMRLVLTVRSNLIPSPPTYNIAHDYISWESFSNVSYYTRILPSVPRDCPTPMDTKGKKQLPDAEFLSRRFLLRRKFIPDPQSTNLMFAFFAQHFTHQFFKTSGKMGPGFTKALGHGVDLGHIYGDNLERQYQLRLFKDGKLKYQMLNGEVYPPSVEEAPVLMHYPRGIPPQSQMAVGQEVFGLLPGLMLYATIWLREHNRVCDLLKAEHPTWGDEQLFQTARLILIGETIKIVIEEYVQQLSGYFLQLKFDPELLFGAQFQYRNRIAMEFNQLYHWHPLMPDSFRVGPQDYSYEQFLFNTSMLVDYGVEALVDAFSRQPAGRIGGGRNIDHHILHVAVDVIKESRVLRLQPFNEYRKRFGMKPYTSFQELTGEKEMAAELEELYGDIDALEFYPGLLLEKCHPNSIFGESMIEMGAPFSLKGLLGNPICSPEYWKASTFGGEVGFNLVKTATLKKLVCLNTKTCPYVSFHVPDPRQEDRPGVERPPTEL
# Chain of Adenosine receptor A1 (Bos taurus) (P28190 whole entry, looked up): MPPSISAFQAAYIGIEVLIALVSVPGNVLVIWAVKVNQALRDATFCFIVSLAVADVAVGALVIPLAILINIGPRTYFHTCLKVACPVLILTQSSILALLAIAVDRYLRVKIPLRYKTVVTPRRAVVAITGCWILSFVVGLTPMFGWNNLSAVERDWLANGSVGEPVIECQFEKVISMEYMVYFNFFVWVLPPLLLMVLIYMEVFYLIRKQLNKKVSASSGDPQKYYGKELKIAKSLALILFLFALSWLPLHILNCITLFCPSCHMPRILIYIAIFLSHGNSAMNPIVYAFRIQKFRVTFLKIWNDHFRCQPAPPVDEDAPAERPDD
# Chain of human Serotonin, 5-Hydroxytryptamine Receptor 7 (5HT7), HTR7 (gene 3363) (P34969 whole entry, looked up): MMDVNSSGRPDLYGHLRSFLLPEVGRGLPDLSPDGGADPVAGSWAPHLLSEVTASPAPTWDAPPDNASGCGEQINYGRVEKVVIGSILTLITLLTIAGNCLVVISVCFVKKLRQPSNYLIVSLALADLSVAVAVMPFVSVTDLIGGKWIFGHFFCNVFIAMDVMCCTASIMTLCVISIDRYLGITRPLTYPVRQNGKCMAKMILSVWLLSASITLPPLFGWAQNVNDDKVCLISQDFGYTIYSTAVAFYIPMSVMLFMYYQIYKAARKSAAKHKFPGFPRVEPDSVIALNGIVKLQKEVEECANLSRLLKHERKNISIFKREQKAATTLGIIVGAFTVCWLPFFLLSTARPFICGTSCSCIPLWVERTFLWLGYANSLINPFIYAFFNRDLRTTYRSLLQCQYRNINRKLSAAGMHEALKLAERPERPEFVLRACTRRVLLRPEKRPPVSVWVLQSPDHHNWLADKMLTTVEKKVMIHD
# Chain of bovine Dopamine Receptor (DR), Non-selective Binding, DRD1 (gene 281125) (Q95136 whole entry, looked up): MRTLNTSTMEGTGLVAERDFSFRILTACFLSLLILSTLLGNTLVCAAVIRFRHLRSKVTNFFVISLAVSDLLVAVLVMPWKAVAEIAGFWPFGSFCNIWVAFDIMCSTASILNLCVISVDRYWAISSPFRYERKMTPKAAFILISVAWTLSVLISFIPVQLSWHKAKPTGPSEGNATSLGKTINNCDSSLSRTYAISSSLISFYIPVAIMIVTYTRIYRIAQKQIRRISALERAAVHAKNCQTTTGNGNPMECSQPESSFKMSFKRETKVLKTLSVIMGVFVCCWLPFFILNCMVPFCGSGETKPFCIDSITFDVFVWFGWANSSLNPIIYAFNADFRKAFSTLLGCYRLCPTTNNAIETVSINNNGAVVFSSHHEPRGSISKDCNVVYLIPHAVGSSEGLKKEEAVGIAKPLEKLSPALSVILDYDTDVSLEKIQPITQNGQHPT
# Chain of human Adenosine A1 Receptor (AdoRA1), ADORA1 (gene 134) (P30542 whole entry, looked up): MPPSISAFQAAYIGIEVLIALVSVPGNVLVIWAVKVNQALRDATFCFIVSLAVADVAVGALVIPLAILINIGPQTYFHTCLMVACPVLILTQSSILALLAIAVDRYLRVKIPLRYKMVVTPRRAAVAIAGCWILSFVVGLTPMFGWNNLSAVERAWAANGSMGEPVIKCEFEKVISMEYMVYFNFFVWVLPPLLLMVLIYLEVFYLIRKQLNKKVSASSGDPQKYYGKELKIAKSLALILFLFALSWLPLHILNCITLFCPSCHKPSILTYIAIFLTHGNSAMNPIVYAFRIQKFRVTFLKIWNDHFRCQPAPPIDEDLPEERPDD
# Chain of guinea pig Leukotriene D4 Receptor (LTD4), CYSLTR1 (gene 100135514) (Q2NNR5 whole entry, looked up): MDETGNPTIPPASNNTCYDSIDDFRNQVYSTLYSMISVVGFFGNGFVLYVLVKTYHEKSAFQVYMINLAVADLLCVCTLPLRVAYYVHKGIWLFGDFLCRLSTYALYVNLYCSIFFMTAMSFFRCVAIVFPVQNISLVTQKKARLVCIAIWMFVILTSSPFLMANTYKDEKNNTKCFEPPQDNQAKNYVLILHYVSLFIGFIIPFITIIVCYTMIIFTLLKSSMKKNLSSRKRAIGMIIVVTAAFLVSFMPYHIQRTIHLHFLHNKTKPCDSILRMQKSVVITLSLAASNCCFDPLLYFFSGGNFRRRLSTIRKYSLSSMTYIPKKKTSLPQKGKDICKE
# Chain of human Serotonin, 5-Hydroxytryptamine Receptor 6 (5HT6), HTR6 (gene 3362) (P50406 whole entry, looked up): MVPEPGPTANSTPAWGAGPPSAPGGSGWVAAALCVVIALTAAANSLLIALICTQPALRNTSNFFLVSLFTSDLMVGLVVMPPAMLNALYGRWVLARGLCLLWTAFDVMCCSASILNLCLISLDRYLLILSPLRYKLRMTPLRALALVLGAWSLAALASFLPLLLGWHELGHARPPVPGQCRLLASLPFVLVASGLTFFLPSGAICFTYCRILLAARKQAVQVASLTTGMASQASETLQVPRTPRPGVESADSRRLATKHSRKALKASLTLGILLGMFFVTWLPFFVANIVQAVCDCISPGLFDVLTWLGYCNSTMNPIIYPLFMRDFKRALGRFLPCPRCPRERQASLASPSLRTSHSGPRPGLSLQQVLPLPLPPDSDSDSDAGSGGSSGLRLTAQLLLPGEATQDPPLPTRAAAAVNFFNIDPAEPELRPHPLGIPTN
# Chain of rat Monoamine Oxidase, MAO-B, Peripheral (MAOBP), Maob (gene 25750) (P19643 whole entry, looked up): as the sequence (P19643 whole entry, looked up) above
smiles,measurement,setting,value
CCON=C(CC)C1=C(O)CC(c2c(C)cc(C)cc2C)CC1=O (stereo not given),AC50,[1],4.89 µM (active)
same,outcome,[2],inactive
CCNc1nc(Cl)nc(NCC)n1,outcome,[3],inactive
CCCCNC(=O)OCC#CI,AC50,[4],36.8 µM (active) and 25 µM (active)
same,outcome,[5],inactive
same,outcome,[6],inactive
same,AC50,[7],42.4 µM (active)
same,AC50,[8],11.9 µM (active)
same,outcome,[8],inactive
same,AC50,[9],4.96 µM (active)
same,outcome,[9],inactive
same,outcome,[10],inactive
same,AC50,[11],37.9 µM (active) and 40.9 µM (active)
same,AC50,[12],9.47 µM (active) and 15.2 µM (active)
N#CC(CCc1ccc(Cl)cc1)(Cn1cncn1)c1ccccc1 (stereo not given),outcome,[13],inactive
C#CCOS(=O)OC1CCCCC1Oc1ccc(C(C)(C)C)cc1 (stereo not given),AC50,[5],13.3 µM (active)
same,outcome,[1],inactive
same,AC50,[2],35 µM (active)
same,AC50,[14],25 µM (active)
OC(c1ccc(Cl)cc1)(c1cncnc1)c1ccccc1Cl (stereo not given),outcome,[2],inactive
same,AC50,[11],9.41 µM (active)
same,AC50,[15],8.03 µM (active)
same,AC50,[12],4.96 µM (active)
C=CCC1=C(C)C(OC(=O)C2C(C=C(C)C)C2(C)C)CC1=O (stereo not given),outcome,[4],inactive
same,outcome,[1],inactive
CCCCOC(=O)c1ccccc1C(=O)OCCCC,outcome,[16],inactive
same,outcome,[17],inactive
same,outcome,[6],inactive
Oc1ccccc1-c1ccccc1,AC50,[17],8.97 µM (active)
same,outcome,[14],inactive
same,outcome,[18],inactive
CO/C=C(/C(=O)OC)c1ccccc1Oc1cc(Oc2ccccc2C#N)ncn1,outcome,[17],inactive
same,AC50,[8],19.1 µM (active) and 7.23 µM (active)
same,outcome,[10],inactive
same,AC50,[11],12.3 µM (active) [middle of 4 runs]
same,AC50,[12],6.85 µM (active) [middle of 4 runs]
same,AC50,[14],5.24 µM (active)
C=CC1(C)OC(=O)N(c2cc(Cl)cc(Cl)c2)C1=O (stereo not given),outcome,[5],inactive
same,outcome,[17],inactive
COc1nc(C)nc(NC(=O)NS(=O)(=O)c2ccccc2CCC(F)(F)F)n1,outcome,[2],inactive
CCOc1cc(Oc2ccc(C(F)(F)F)cc2Cl)ccc1[N+](=O)[O-],outcome,[1],inactive
same,outcome,[2],inactive
CC(C)(C)c1ccc(CSc2cnn(C(C)(C)C)c(=O)c2Cl)cc1,outcome,[5],inactive
same,outcome,[17],inactive
CC1COC(Cn2cncn2)(c2ccc(Oc3ccc(Cl)cc3)cc2Cl)O1 (stereo not given),AC50,[4],1.3 µM (active)
same,AC50,[2],6.37 µM (active)
same,outcome,[11],inactive
same,outcome,[14],inactive
Cc1cc(Cl)ccc1OCC(=O)O,outcome,[2],inactive
CC(C)Oc1cc(-n2nc(C(C)(C)C)oc2=O)c(Cl)cc1Cl,outcome,[19],inactive
